# Laboratory results: PubChem BioAssay (NCI)
# Compounds without any hit were thinned out: in the full panel of roughly 83,000, 20% have a hit.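 96-well plates, one dose, 48 hours. Percent growth reported; active if below 10.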 Activity calls are given as the source filed them.
# System: MDA-MB-468 breast
# Assay: NCI-60 one-dose screen, 48 h (100 = growth as untreated, 0 = no growth, -100 = all killed)
# Details: 10 µM unless noted
row,SMILES,growth
1,Cc1cc(Cc2ccccc2)c(O)c(Cc2ccccc2)c1,95.8% (inactive)
2,C=C(C)[C@@H]1CC[C@]2(COP(=O)(OCC)OCC)CC[C@]3(C)[C@H](CC[C@@H]4[C@@]5(C)CCCNC(C)(C)[C@@H]5CC[C@]43C)[C@@H]12,24.6% (inactive)
3,O=[N+]([O-])c1ccc(-n2[nH]nnc2=S)cc1,123% (inactive)
4,CCN=C1C=CC(=C(c2ccc(N(C)C)cc2)c2ccc(N(C)C)cc2)c2ccccc21,-26.8% (active)
5,N#Cc1c(NC(=O)c2ccc(F)c(Cl)c2)sc2c1CCC(=O)C2,-20% (active)
6,COc1ccc(-c2cnc3c(-c4cccc5cnccc45)cnn3c2)cc1,47.9% (inactive)
7,Oc1[nH]c2cc(Cl)ccc2c1/C=c1/ccc2c(c1)N=C(c1cc(F)cc(F)c1)N=2,-19.6% (active)
8,C/C(=N\NC(=S)Nc1ccc(Br)cc1)c1cc2ccccc2oc1=O,-23.5% (active)
9,COc1ccc(-c2nn(-c3cccc(Cl)c3)cc2-c2cc(-c3cccs3)[nH]c(=S)n2)cc1,67.8% (inactive)
10,CCCCSc1ncnc2c1ncn2C1CCCCO1 (centres undefined),122% (inactive)
11,COC(=O)c1nc(=S)[nH]c(C(=O)OC)c1C(=O)c1ccc2ccccc2c1,90% (inactive)
12,N#Cc1ccc(O)c(C2=NCC(c3ccc(-c4ccccc4)cc3)O2)c1 (centres undefined),26.9% (inactive)
13,CCOC(=O)C1C(C(=O)OCC)C2C(=O)C3C(C(=O)OCC)C(C(=O)OCC)C3C(=O)C12 (centres undefined),98.5% (inactive)
14,CCc1ccc(-c2ccc(COc3ccc(CC4SC(=O)NC4=O)cc3)cc2)cc1 (centres undefined),35.3% (inactive)
